In the supplement of paper PMC6411743:
± gives the standard deviation of the averaged measurements. Targets with the largest changes are over-represented here; the source holds about 6,500 in all.

Compound: Nc1ncnc2c1ncn2[C@@H]1O[C@H](COP(=O)(O)OP(=O)(O)OP(=O)(O)O)[C@@H](O)[C@H]1O [adenosine triphosphate]
Test: NP40-soluble protein abundance relative to vehicle (solubility fold change) (ratio); higher = more soluble protein in presence of ATP
Method in brief: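 Each value is a fold change relative to the detergent-processed vehicle, calculated per replicate from vsn-normalised intensities. Jurkat crude lysate received eight concentrations (0.1 to 10 mM) for 10 min at room temperature and 3 min at 37 °C, then was solubilised in 0.8% NP40 with benzonase (60 min, 4 °C). The ultracentrifuged supernatant was TMT-labelled and run by LC-MS/MS in three independent experiments.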

UniProt Q9Y262, sequence (Q9Y262 whole entry, one chain of several): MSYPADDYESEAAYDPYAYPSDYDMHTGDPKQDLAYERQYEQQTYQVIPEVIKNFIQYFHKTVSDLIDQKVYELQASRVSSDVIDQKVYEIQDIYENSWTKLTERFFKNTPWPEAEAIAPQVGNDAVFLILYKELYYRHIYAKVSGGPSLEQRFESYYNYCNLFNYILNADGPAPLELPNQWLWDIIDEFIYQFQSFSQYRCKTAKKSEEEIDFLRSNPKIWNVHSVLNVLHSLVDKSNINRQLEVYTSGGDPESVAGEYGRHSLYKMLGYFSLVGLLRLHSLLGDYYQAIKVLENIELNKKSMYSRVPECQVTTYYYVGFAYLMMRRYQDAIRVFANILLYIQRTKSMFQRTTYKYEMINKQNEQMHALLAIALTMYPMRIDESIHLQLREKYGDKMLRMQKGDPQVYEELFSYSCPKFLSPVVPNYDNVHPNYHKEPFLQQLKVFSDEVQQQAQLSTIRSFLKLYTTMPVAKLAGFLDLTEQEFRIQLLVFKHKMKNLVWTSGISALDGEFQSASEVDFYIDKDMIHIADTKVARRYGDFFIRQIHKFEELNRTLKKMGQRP
UniProt O95232, sequence (O95232 whole entry, one chain of several): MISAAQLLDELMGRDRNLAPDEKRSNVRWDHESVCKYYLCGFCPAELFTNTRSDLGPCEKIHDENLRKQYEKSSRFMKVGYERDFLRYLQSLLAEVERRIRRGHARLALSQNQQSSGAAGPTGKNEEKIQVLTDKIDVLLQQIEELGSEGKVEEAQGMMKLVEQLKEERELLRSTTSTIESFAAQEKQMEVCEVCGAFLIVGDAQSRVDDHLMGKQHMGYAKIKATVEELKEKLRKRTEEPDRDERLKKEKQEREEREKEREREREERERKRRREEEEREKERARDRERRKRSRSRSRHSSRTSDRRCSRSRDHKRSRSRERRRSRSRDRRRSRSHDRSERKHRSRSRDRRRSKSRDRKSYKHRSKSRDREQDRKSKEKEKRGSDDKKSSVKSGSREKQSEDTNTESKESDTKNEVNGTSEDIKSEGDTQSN
UniProt O00151, sequence (O00151 whole entry): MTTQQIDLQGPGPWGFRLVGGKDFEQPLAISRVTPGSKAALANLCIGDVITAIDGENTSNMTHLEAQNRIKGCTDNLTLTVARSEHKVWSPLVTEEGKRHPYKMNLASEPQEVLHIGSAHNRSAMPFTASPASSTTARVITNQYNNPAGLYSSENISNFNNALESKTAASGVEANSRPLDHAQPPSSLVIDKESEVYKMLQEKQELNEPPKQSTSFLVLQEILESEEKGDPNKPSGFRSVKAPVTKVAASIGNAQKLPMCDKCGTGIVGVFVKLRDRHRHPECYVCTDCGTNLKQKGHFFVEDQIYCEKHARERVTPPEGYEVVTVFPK
UniProt Q9BUN8, sequence (Q9BUN8 whole entry, one chain of several): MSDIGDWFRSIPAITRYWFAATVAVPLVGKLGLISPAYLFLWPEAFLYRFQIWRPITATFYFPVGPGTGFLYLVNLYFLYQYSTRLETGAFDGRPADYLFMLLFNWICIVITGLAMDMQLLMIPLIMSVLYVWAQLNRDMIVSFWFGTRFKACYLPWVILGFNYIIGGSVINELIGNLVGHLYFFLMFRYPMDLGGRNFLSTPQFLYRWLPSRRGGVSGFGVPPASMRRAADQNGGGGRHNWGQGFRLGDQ
UniProt O00754, sequence (O00754 whole entry): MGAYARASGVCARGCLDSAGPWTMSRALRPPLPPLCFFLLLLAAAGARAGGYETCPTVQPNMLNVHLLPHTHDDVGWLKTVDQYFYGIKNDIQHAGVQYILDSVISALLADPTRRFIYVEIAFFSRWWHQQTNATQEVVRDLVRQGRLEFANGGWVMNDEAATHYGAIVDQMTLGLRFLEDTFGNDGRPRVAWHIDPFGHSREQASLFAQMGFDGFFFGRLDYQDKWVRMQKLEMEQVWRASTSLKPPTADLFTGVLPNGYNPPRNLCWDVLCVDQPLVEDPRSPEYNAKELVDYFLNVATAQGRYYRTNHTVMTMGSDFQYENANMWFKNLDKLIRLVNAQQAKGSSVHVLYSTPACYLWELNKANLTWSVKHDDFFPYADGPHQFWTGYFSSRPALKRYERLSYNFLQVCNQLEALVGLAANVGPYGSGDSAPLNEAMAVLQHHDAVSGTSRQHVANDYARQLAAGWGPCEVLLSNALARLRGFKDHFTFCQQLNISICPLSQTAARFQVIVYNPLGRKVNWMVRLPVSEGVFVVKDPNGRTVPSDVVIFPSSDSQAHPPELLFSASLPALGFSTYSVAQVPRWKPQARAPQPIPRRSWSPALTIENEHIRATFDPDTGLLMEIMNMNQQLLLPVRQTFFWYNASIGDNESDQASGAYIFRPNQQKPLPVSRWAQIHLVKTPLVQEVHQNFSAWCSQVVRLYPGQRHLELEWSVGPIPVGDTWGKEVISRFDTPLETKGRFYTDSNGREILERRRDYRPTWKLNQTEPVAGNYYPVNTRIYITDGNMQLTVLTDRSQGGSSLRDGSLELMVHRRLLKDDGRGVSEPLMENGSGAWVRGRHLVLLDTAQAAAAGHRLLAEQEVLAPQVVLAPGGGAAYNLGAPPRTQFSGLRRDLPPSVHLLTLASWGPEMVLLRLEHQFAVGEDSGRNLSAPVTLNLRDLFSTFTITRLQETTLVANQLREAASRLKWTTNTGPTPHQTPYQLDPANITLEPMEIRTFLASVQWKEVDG
UniProt Q7Z478, sequence (Q7Z478 whole entry, one chain of several): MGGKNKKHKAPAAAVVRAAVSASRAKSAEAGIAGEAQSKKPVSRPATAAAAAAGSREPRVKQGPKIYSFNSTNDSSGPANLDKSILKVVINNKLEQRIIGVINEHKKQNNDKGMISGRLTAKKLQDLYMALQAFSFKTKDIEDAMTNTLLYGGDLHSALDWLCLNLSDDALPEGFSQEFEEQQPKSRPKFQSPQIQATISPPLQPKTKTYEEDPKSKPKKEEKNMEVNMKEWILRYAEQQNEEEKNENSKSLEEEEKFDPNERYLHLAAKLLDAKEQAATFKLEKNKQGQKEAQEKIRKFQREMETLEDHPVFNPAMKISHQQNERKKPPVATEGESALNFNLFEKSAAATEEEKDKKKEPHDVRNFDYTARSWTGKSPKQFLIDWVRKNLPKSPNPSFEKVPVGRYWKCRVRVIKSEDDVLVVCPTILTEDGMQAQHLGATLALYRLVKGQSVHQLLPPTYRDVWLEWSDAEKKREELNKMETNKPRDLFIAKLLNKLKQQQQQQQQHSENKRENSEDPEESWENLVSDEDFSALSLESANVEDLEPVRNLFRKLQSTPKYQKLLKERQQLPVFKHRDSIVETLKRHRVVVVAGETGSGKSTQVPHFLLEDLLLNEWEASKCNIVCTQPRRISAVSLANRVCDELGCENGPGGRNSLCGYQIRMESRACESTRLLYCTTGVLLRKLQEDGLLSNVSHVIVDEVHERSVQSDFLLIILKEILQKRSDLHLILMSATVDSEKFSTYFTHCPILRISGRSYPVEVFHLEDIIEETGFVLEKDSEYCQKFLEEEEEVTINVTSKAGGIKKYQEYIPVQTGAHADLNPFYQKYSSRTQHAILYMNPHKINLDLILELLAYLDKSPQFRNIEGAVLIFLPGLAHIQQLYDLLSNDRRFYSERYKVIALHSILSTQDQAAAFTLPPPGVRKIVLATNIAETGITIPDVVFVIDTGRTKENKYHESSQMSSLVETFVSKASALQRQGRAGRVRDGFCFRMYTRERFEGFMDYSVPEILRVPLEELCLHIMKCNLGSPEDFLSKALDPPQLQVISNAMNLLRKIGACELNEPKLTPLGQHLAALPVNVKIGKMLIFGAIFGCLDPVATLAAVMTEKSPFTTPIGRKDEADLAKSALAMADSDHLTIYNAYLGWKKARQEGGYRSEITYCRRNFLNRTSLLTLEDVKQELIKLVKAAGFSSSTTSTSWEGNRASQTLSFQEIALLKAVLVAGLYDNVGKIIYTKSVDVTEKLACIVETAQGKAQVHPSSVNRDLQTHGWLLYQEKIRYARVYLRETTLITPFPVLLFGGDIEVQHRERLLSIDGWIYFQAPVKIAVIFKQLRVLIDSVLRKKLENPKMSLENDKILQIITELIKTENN
UniProt O00232, sequence (O00232 whole entry): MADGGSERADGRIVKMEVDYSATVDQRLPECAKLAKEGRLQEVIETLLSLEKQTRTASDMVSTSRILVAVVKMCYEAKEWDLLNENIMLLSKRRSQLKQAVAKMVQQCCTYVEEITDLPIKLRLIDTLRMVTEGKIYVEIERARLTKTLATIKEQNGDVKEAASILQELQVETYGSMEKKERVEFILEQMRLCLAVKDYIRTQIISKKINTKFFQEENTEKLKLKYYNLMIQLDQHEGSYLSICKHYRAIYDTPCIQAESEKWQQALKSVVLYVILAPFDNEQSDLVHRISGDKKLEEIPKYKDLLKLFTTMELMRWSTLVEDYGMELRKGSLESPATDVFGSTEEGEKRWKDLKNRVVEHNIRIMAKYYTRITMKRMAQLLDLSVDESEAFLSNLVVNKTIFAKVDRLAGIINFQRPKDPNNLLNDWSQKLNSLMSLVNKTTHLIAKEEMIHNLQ
UniProt Q8WX92, sequence (Q8WX92 whole entry): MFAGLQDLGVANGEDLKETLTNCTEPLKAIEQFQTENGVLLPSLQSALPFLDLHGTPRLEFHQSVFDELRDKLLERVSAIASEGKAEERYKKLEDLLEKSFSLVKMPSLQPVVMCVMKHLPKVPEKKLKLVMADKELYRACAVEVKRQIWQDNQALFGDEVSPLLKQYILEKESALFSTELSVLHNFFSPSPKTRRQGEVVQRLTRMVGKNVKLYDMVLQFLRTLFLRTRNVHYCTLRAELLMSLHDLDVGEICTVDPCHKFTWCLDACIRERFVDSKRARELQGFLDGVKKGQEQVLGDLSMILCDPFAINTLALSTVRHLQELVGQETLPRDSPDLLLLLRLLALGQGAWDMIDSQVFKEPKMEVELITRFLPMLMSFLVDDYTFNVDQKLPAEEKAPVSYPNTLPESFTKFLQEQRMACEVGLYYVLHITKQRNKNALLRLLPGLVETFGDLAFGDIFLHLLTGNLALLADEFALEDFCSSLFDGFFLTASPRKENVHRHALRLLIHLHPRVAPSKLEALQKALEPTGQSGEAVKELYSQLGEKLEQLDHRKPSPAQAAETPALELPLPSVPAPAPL

Target	NP40-soluble protein abundance (concentration: 1mM)	NP40-soluble protein abundance (concentration: 2mM)	NP40-soluble protein abundance (concentration: 4mM)	NP40-soluble protein abundance (concentration: 6mM)	NP40-soluble protein abundance (concentration: 8mM)	NP40-soluble protein abundance (concentration: 10mM)
A0A087WYN9|Q7Z478 (UniProt Q7Z478)	2.24 ± 0.062	2.31 ± 0.051	2.45 ± 0.092	2.57 ± 0.045	2.68 ± 0.07	2.74 ± 0.062
G3V0H0|O43913|O43913-2 (UniProt O43913)	1.03 ± 0.12	1.01 ± 0.097	1.02 ± 0.08	1 ± 0.13	1.08 ± 0.078	1.02 ± 0.061
H3BSH7|Q969X6|Q969X6-3 (UniProt Q969X6)	1.1 ± 0.14	1.21 ± 0.03	1.26 ± 0.058	1.425 ± 0.0083	1.46 ± 0.084	1.78 ± 0.047
J3KTE4|J3QR09|P84098 (UniProt P84098)	1.01 ± 0.053	1 ± 0.027	0.968 ± 0.07	0.966 ± 0.043	0.908 ± 0.057	1.05 ± 0.094
B1AKN5|B1AKN7|B1AKN8|Q12857|Q12857-3|Q12857-4|B1AKN6|S4R3K4|Q12857-2 (UniProt Q12857)	1.22 ± 0.072	1.08 ± 0.11	1.12 ± 0.081	1.21 ± 0.13	0.995 ± 0.072	1.13 ± 0.033
A0A0B4J220 (UniProt E9PRG8)	1.02 ± 0.028	1.11 ± 0.066	1.27 ± 0.17	1.31 ± 0.091	1.42 ± 0.27	1.56 ± 0.23
B4E1G1|E5RGY0|Q9BUN8|Q9BUN8-2 (UniProt Q9BUN8)	0.948 ± 0.084	0.979 ± 0.12	0.989 ± 0.083	0.975 ± 0.1	0.955 ± 0.021	1 ± 0.056
E9PLK3|P55786 (UniProt P55786)	1.02 ± 0.12	0.997 ± 0.09	0.976 ± 0.065	0.927 ± 0.13	0.999 ± 0.073	0.974 ± 0.057
PDLIM1 (UniProt O00151)	0.963 ± 0.054	0.958 ± 0.031	0.944 ± 0.041	0.971 ± 0.016	0.939 ± 0.035	0.919 ± 0.036
F5H527|Q76I76 (UniProt Q76I76)	0.984 ± 0.012	1 ± 0.016	0.993 ± 0.03	0.997 ± 0.013	0.978 ± 0.037	0.995 ± 0.062
B0QY89|Q9Y262 (UniProt Q9Y262)	1.09 ± 0.093	1.25 ± 0.15	1.23 ± 0.075	1.35 ± 0.072	1.6 ± 0.1	1.7 ± 0.12
J3KNW7|Q9Y592|Q9Y592-2 (UniProt Q9Y592)	1.06 ± 0.072	0.9299 ± 0.0068	1.02 ± 0.032	1.04 ± 0.028	1.07 ± 0.062	0.993 ± 0.077
A0A0C4DGS0|P56556 (UniProt P56556)	0.969 ± 0.066	0.922 ± 0.055	0.901 ± 0.046	0.875 ± 0.066	0.926 ± 0.053	0.909 ± 0.031
G5E9W3|Q9UKF6 (UniProt Q9UKF6)	1.09 ± 0.073	1.1 ± 0.029	1.14 ± 0.025	1.11 ± 0.048	1.14 ± 0.029	1.18 ± 0.052
M0QZM1|M0R019|P52272|P52272-2 (UniProt P52272)	0.988 ± 0.037	0.999 ± 0.016	1.01 ± 0.032	1.07 ± 0.014	1.04 ± 0.019	1.06 ± 0.024
B7ZC38|Q9NR46 (UniProt Q9NR46)	0.993 ± 0.015	0.977 ± 0.029	0.98 ± 0.033	0.981 ± 0.021	0.988 ± 0.056	0.936 ± 0.039
I3L0W4|Q96F10 (UniProt Q96F10)	0.98 ± 0.13	0.932 ± 0.07	0.962 ± 0.073	0.963 ± 0.064	0.94 ± 0.025	0.944 ± 0.035
MAN2B1 (UniProt O00754)	0.94 ± 0.027	0.948 ± 0.017	0.957 ± 0.023	0.887 ± 0.057	0.917 ± 0.038	0.93 ± 0.018
PSMD12 (UniProt O00232)	0.938 ± 0.063	0.894 ± 0.035	0.863 ± 0.015	0.843 ± 0.025	0.898 ± 0.031	0.885 ± 0.035
CPNE3 (UniProt O75131)	0.969 ± 0.067	0.983 ± 0.052	0.954 ± 0.054	0.903 ± 0.1	0.951 ± 0.024	0.96 ± 0.024
A0A0X1KG71 (UniProt Q8WX92)	0.9808 ± 0.0083	0.989 ± 0.012	0.9482 ± 0.0081	0.959 ± 0.033	0.959 ± 0.022	0.956 ± 0.023
J3KPP4|O95232 (UniProt O95232)	2.04 ± 0.11	2.06 ± 0.14	2.12 ± 0.1	2.32 ± 0.14	2.27 ± 0.13	2.32 ± 0.18
UniProt O15392|O15392-2	0.961 ± 0.1	2.09 ± 1.6	1.13 ± 0.09	1.23 ± 0.031	1.26 ± 0.092	1.31 ± 0.16
HMGN4 (UniProt O00479)	0.97 ± 0.35	1.27 ± 0.44	1.22 ± 0.47	1.67 ± 0.86	1.63 ± 0.72	2.97 ± 2.3
E9PEB9|Q03001|Q03001-3 (UniProt Q03001)	0.92 ± 0.1	0.924 ± 0.041	0.942 ± 0.081	0.959 ± 0.15	0.899 ± 0.09	0.968 ± 0.056
